# Source: PubChem (several laboratories)
# Cav3 T inh: inhibitors of human Cav3.2 T-type calcium channel | Cav3.2-expressing cells, Fluo-4 calcium fluorescence FDSS; stronger effect = lower value | O95180 | B-score at 10 µM | 4% of 100,000 active;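 active = single-dose well whose peak fluorescence ratio is a statistical outlier from its plate by either plate-standardised score or position-corrected B-score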
# Target sequence (O95180 whole entry, looked up): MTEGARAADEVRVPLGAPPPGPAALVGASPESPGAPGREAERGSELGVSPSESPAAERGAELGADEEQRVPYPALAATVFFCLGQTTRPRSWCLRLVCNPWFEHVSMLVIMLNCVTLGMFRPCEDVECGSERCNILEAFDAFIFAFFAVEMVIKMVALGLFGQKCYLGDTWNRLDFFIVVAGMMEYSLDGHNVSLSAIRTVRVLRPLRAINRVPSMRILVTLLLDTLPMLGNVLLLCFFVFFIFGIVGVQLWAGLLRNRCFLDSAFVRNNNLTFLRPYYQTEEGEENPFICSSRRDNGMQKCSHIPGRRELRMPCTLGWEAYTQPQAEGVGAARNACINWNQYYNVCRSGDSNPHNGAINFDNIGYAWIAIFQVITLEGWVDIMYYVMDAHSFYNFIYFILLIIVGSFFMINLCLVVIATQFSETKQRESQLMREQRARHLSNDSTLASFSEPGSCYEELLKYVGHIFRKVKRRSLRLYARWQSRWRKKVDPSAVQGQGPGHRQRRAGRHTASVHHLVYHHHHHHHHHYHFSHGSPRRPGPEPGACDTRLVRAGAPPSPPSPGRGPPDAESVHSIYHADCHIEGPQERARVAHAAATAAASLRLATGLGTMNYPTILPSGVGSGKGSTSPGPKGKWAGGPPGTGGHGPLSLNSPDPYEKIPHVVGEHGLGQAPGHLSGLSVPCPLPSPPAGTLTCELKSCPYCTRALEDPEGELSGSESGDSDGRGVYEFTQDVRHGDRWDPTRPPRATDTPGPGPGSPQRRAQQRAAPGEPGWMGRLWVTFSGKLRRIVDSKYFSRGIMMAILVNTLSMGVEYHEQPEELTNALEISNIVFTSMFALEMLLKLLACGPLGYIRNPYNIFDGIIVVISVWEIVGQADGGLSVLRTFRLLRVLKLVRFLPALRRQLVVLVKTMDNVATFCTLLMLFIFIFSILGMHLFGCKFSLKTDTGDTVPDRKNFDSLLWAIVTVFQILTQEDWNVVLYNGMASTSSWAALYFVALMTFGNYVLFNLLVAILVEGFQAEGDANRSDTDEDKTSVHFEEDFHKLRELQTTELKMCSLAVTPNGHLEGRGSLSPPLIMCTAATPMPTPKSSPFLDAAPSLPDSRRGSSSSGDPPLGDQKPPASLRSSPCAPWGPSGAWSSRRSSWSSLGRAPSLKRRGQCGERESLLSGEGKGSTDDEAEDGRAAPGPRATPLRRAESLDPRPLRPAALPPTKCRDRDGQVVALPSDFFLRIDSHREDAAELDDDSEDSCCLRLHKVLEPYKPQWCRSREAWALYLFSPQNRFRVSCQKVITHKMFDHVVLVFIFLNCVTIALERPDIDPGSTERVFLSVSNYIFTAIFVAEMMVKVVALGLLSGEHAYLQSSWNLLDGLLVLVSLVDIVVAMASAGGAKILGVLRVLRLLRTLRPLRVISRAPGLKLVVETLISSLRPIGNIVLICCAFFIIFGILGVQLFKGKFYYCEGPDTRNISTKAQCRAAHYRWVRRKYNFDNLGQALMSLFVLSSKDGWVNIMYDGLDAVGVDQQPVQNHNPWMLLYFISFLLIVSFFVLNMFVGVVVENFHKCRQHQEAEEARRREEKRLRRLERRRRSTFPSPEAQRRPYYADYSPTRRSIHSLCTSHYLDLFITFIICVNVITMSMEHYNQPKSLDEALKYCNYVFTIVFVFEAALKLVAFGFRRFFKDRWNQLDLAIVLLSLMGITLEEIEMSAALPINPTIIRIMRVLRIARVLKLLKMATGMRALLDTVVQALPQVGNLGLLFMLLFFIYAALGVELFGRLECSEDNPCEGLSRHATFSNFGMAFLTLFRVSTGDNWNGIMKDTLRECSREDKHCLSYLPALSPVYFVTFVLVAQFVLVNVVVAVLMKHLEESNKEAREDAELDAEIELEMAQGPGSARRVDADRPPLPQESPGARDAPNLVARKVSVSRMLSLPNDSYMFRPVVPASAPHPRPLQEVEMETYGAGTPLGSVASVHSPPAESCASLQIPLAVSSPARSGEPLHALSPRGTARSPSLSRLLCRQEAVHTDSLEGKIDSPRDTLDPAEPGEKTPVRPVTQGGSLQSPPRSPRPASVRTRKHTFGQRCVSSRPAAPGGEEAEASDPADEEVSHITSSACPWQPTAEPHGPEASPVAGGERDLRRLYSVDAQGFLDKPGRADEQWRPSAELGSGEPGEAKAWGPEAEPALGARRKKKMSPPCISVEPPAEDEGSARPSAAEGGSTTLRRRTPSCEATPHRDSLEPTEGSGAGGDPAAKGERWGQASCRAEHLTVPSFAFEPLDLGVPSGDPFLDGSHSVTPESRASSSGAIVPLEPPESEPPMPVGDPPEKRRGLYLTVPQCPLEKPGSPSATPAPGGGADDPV
# MRP reversal: reverses drug resistance mediated by MRP; 0.04% of 85,000 active; H69AR cells + 2 uM doxorubicin, CellTiter-Glo, 72 h; differential viability (reversal), % at 10 µM;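 active = viability drop by adding the cancer drug above about 55%, with treated viability meeting a 40% cutoff, limit read from the data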;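 also: viability without doxorubicin minus viability with 2 µM doxorubicin for each compound; larger differential means the compound sensitizes cells more to doxorubicin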
# CD11b adhes inh: CD11b/CD18-fibrinogen binding inhibition; P05107+P11215; K562 CD11b/CD18 adhesion to fibrinogen, ATPlite luminescence; Mn2+ added to activate the integrin; inhibition, % at 10 µM; 0.54% of 93,000 active; AID 1497;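 active = primary inhibition of 50% or more at 10 µM, then 40% or more on retest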
# PTK2B oligo ant: Pyk2 (human) oligomerization antagonism | Q293 cells, Pyk2 FERM NanoBiT luminescence; stronger effect = lower value | z-score (the deposit names both 25 µM and 10 µM) | AID 1347419 | Q14289 | 0.83% of 99,000 active;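 active = Z-score of -3 or lower, scaled per plate to the spread of control and sample wells; inactive = z-score above -3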;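 also: negative z-score means lost luminescence so less FERM oligomerization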
# CD11b adhes enh: enhancers of human CD11b/CD18 binding to fibrinogen | P05107+P11215 | K562 CD11b/CD18 adhesion to fibrinogen, ATPlite luminescence | activation, % at 10 µM | 0.07% of 93,000 active;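 active = 10 µM primary screen giving 50% or more activity, confirmed by 40% or more on retest at that dose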
# MRP1 act: MRP-1 activation | H69AR cells + doxorubicin, viability rescue, CellTiter-Glo | viability increase, % at 10 µM | 0.61% of 140,000 active | AID 799;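 active = viability gain under doxorubicin at or above a set limit, the compound median plus 3 SD, cut at about 4.7% in these data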;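 also: MRP-1 overexpressing cells given doxorubicin 25 µM after compound pretreatment; 18-22 h compound pretreatment then 72 h with doxorubicin before readout; 0% = doxorubicin-only wells and 100% = vehicle-treated cells without doxorubicin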
# Starred values were filed as active, the others as inactive; . = no result given. Compounds with a hit are over-represented: about 4.1% of the library has one in this group of screens.
SMILES,Cav3 T inh,MRP reversal,CD11b adhes inh,PTK2B oligo ant,CD11b adhes enh,MRP1 act
CCCN(CCC)C1=N/C(=C\c2ccco2)C(=O)N1c1ccccc1,-4.92*,.,-0.6,1.06,-3.2,-4.7
N#Cc1ccc(CSc2nnc(COc3ccccc3)n2-c2ccccc2)cc1,-0.763,-1.4,7.7,0.34,-2.4,-1.3
CCSC1=C(C#N)C(c2ccc(F)cc2)CC(=O)N1 (stereo unspecified),0.724,-3.9,-5.6,.,-1.2,-2.5
S=C(NCCc1ccccn1)Nc1ccc(Cl)cc1,.,.,.,.,.,-3.9
Cc1ccc(Nc2n[nH]c(C)c2[N+](=O)[O-])cc1C,.,.,-0.3,.,7.5,-0.7
O=C(Nc1ccccc1)c1ccc(-c2ccc(Br)cc2)o1,-5.3*,-10.1,.,1.45,.,3.6
COc1ccc(C2=NNC(c3cccs3)=Nc3ccc(OC)cc32)cc1,-2.13,-1.1,.,-0.91,.,-4.7
CC(O)[C@H]1CN=C(N)N1CC(C)(C)C (stereo partly specified),-0.0377,.,.,.,.,.
COc1ccc(-c2c(C#N)c(N)nc3sc(C(=O)c4ccccc4)c(N)c23)cc1,.,.,-2.9,.,44.1,11.5*
COc1ccc(OC)c(Nc2nc(C3CC3)nc3c2nnn3Cc2ccccc2)c1,.,15.2,.,-0.56,.,-1.6
Cc1ccc2c(CC(=O)OC(C)C(=O)NCc3ccc4c(c3)OCO4)coc2c1 (stereo unspecified),-5.13*,17.8,-4.3,1.17,1.6,-2.0
Cc1cc(/C=C2\NC(=O)N(Cc3ccc(Cl)cc3)C2=O)c(C)n1C,.,.,.,.,.,6.2*
Cc1ccccc1-c1nc2ccccc2c(=O)n1C1CCS(=O)(=O)C1 (stereo unspecified),0.335,-8.3,-31.3,0.11,-2.8,-0.9
O=C(C(c1ccccc1)c1ccccc1)N1CCC(c2nc(-c3ccccc3Cl)no2)CC1,-6.22*,-2.5,.,0.28,.,-2.9
Cc1cc(C(=O)Cn2nnc3ccccc3c2=O)c(C)n1-c1ccccc1F,-7*,19.9,66.4,-1.11,-9.2,-1.7
Cc1ccc2c3c(c(SCC(=O)Nc4nonc4C)nc2c1)CCCC3,-0.0338,-8.6,-13.6,0.84,-1.0,-3.1
CC(C)(C)C(=O)NNC(=O)CCCOc1ccc(Cl)cc1Cl,0.262,.,.,0.85,.,-0.3
O=C(NCc1ccco1)c1sc(=S)n2c1[nH]c(=O)c1ccccc12,-2.66,1.7,96.4*,0.82,-10.2,-3.7
CCOC(=O)c1[nH]c2ccc(OC)cc2c1NC(=O)CCN1CCc2ccccc2C1,-0.105,-7.6,5.8,-0.02,-2.2,-3.2
O=C(O)c1cnc(-c2ccccc2)nc1Sc1ccccc1Cl,-6.36*,.,.,-1.05,.,-2.8
Cc1ccc(-c2cc(C(F)F)nc(NCc3cccnc3)n2)cc1,-4.4*,-18.4,.,-3.62*,.,0.3
CCCCC(=O)NC(c1ccc([N+](=O)[O-])cc1)c1c(O)ccc2ccccc12 (stereo unspecified),.,.,.,.,.,-4.9
Cc1ccc(OCc2nnc(SCC(=O)Nc3ccc4c(c3)OCCO4)n2Cc2ccco2)cc1,-5.95*,8.0,8.0,1.8,0.4,-1.5
CCN(CC)C(=O)Nc1ccccc1C,0.531,-5.5,-26.5,0.31,3.0,-0.5
COc1ccc2[nH]c(=O)c(-c3nnn(-c4ccc(Cl)c(Cl)c4)n3)cc2c1,0.428,.,.,.,.,.
SMILES,Cav3 T inh,MRP reversal,CD11b adhes inh,PTK2B oligo ant,CD11b adhes enh,MRP1 act
Cc1ccc(NS(=O)(=O)c2cc(C(=O)NCCSC3CCCCC3)ccc2C)cc1,-4.46*,.,23.8,-0.55,1.3,-2.6
O=C(O)c1ccccc1C1=Nc2ccc(O)cc2Oc2cc(O)ccc21,-9.2*,-2.9,-18.2,0.49,-1.1,1.1
Cc1c(C(=O)OC(C)C)[nH]c2c1C(=O)CC(C)(C)C2,-0.0729,-12.7,5.1,-1.38,-3.8,-0.6
Cc1cc(/C=N\NC(=O)CC(=O)NC2CCCCC2)c(C)n1-c1ccc(Cl)cc1,-5.72*,.,-48.9,0.19,1.8,-1.2
CCc1ccc(OCC(=O)NC(NC(=S)Nc2ccccc2OC)C(Cl)(Cl)Cl)cc1 (stereo unspecified),.,.,-14.4,.,9.4,-5.5
CC[n+]1c(/C=C2\C=C(C)CC(C)C2)sc2ccccc21 (stereo unspecified),-0.521,.,59.2*,-0.81,-5.8,-4.4
CCOC(=O)C1=C(C)OC(N)=C(C#N)C1c1c(C)nn(-c2ccccc2)c1Cl (stereo unspecified),-9.23*,.,-9.5,-0.83,1.4,-2.5
COc1ccccc1N1CCN(c2nc3ccccc3nc2C(C#N)C(=O)OC(C)C)CC1 (stereo unspecified),-8.53*,2.9,-6.7,-1.32,-1.3,-2.4
CCCS(=O)(=O)N1CCCC(C(=O)N2CCN(c3ccccn3)CC2)C1 (stereo unspecified),-0.354,21.4,.,-0.31,.,-2.4
COc1ccccc1CC(=O)N1CCN(c2cccc(C(F)(F)F)c2)CC1,-4.78*,-0.9,-4.1,0.35,-0.8,-3.5
N#Cc1c(C(F)(F)F)cc(-c2ccccc2Cl)[nH]c1=O,-2.62*,.,61.8*,-1.49,-2.4,-1.2
COc1ccc(-n2c(SCCC#N)nnc2-c2cc(Cl)ccc2OC)cc1Cl,-4.3*,-54.9,.,-0.79,.,-3.5
CCOc1ccc(C(=O)N2CCN(c3ccccc3)CC2)cc1OCC,0.0808,-8.2,.,0.98,.,-0.2
C=CCn1c(SCC(=O)Nc2ccc3c(c2)OCO3)nnc1-c1cc(Br)ccc1O,-6.61*,3.0,3.9,-1.62,7.1,-1.6
Clc1ccc(NCc2nncn2-c2ccccc2)cc1,0.0945,5.7,-1.9,-0.21,-2.8,0.3
COc1ccc(C(=O)c2sc3nc(-c4ccccc4)ccc3c2N)cc1,.,.,.,.,.,-1.4
CCOc1ccc(OCC)c(-c2c(=O)n(OCc3ccc(C(C)(C)C)cc3)c3ccccc3[n+]2[O-])c1,-3.65,.,.,-1.48,.,6.6*
CC1CCN(C(=O)CN(C)S(=O)(=O)c2cccc3nsnc23)CC1,0.903,-2.7,.,0.18,.,-2.2
Cc1nn(Cc2cccc(F)c2)c(C)c1NC(=O)c1ccc(COc2ccccc2Cl)cc1,-4.56*,.,0.0,-2.06,1.2,4.5
CNCC(O)COc1ccccc1 (stereo unspecified),0.0282,3.4,-1.5,1.61,-3.8,-0.2
Cc1ccccc1NC(=S)N1CCOCC1,.,.,.,.,.,2.0
